Measured values reported in PubChem BioAssay AID2216 (Broad Institute, 2009).
Where “and” joins values, the source holds several entries; their conditions need not be identical. Equal values may be shown once. Among all 300,000 compounds or so, about 3,300 (1.1%) were called active. Roughly 6% stayed inconclusive and do not appear here. The sample holds actives, similar compounds and a random draw of the others, so the mix is not that of the screen.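 Rule for the calls: active = more than half of the replicate wells show a fall in the fluorescence ratio signal beyond about 16% (limit read from the data, passing the limit was not always enough); inconclusive = exactly half of the replicate wells pass the set limit; inactive = fewer than half of replicates pass the limit.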

tested on: Ran GTPase (GTP-bound) - importin-beta complex; experiment: disruptors of Ran-importin-beta complex formation – biochemical, FRET, CFP-Ran, YFP-importin-beta, homogeneous, primary screen (AID 2216); conditions: cell-free CFP-Ran/YFP-importin-beta FRET ratio; hits give high values; concentration not given here;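 note: 0% = DMSO wells and 100% = Ran loaded with GDP instead of GTP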

inhibition, inactive:
CC(=O)Cc1nsc(NC(=O)c2ccc(Cl)cc2Cl)n1 1.86%, CCOc1ccc(C(=O)NCCCN2CCCC2=O)cc1 3%, Cc1nc2ccccc2c(=O)n1-c1ccc(F)c(NC(=O)c2cccs2)c1 7.77%, O=C(CCNC(=O)c1ccc(Br)cc1)NCCCc1ccccc1 1.56%, O=C(Nc1cc2c3c(c1)CC(=O)N3CCC2)c1ccccc1F 0.312%, COc1ccccc1C(=O)NC(=O)COC(=O)c1ccco1 1.31%, O=C(CSc1nc(=O)n2ccccc2n1)Nc1ccc2c(c1)OCCO2 0.244%, COc1cc(OC)c(OC)cc1CN1CCN(C(=O)c2cccc3ccccc23)CC1 2.06%, CCN1CCN(CC(=O)Nc2sc3c(c2C#N)CCC3)CC1 -1.32%, CCN(CC)C(=O)c1sc(NC(=O)c2ccco2)c(C#N)c1C 5.09%, CC1CC(C)CN(S(=O)(=O)c2cccc3nonc23)C1 (stereo unspecified) 2.14%, O=C(NC(Cc1ccccc1)C(=O)N1CCCC(C(F)(F)F)C1)c1ccccc1 (stereo unspecified) -0.899%, COc1cccc(N2CC(NC(=O)c3ccc4ccccc4c3)CC2=O)c1 (stereo unspecified) -1.06%, Cn1c(=O)c(Sc2ccc(Cl)cc2)c(O)c2ccccc21 -0.611%, O=C(N/N=C/c1cccnc1)c1cc2ccccc2cc1O -5.78%, COc1ccccc1CCNS(=O)(=O)c1cc2c3c(c1)C(C)C(=O)N3CCC2 (stereo unspecified) 4.16%, Cc1nn(CC(=O)Nc2ccc(F)cc2)c(=O)c2ccccc12 0.000866%, COc1ccc(NC(=O)CN(C)C(=O)Cc2coc3cc(C)c(C)cc23)cc1 0.0585%, COC(=O)C1=C(C)OC(N)=C(C#N)C1c1cc(OC)ccc1OC (stereo unspecified) -2.56%, CCOC(=O)CCCN1CC(O)=C(c2nc3ccccc3s2)C1=N -2.49%, Cc1sc2ncnc(N3CCC(C(=O)Nc4nc5ccc(Cl)cc5s4)CC3)c2c1C 2.82%, Cc1cc(C)c2nc(N3CCCC3)c(C#N)cc2c1 2.23%, CCOc1ccc(-c2cc(C(=O)N/N=C/c3ccc(O)cc3)c3ccccc3n2)cc1 2.59%, N#Cc1c(C(F)(F)F)cc(-c2ccc(Cl)cc2)nc1SCC(=O)O -1.29%, NC(=O)CCN1CCN(S(=O)(=O)/C=C/c2ccccc2)CC1 3.03%, N#Cc1c(N)sc2c1CCN(C(=O)OCc1ccccc1)C2 8.85%, COc1ccc(NC(=O)CCC(=O)N2CCN(S(=O)(=O)c3ccc(C)cc3)CC2)c(OC)c1 2.41%, Cc1ccc(S(=O)(=O)CCC(=O)OCC(=O)N(C)C2CCS(=O)(=O)C2)cc1 (stereo unspecified) -1.57%, Cn1cnnc1SCc1nnc(-c2ccccc2Br)o1 2.51%, CCC1=C(C(=O)OC)C(c2cc(OC)ccc2OC)C(C#N)=C(N)O1 (stereo unspecified) -4.33%, Cc1cc(=O)[nH]c(SCc2ccc(Cl)cc2)n1 2.35%, COc1cccc(C(=O)NNC(=O)c2cccc(F)c2)c1 -3.67%, CC(OC(=O)CNC(=O)c1ccco1)C(=O)Nc1ccc(Cl)cn1 (stereo unspecified) 0.318%, O=C(Nc1ccccc1)c1ccc(NC(=O)c2cccs2)cc1 -0.113%, NC(N)=Nc1nc(-c2ccccc2)c2cc(Cl)ccc2n1 4.42%, Cc1noc(C)c1CSCC(=O)N(CCC(C)C)c1c(N)n(Cc2ccccc2)c(=O)[nH]c1=O -1.15%, CCCc1cc(=O)oc2c(C)c(OC(C)C(=O)NCC(O)c3ccccc3)ccc12 (stereo unspecified) 1.81%, Cc1cc2c(cc1C)NC(c1ccccn1)C1=C(CC(C)(C)CC1=O)N2 (stereo unspecified) -3.07%, CCC(CC)c1nnc(NC(=O)C2=COCCO2)s1 -0.607%, CCN(CC(=O)Nc1c(F)cccc1F)C(=O)c1ccc(-c2ccccc2)cc1 -2.68%, O=C(Nc1ccc2nc3n(c(=O)c2c1)CCCCC3)c1ccccc1Cl -0.768%, CC(=O)c1c(C)[nH]c(C(=O)COC(=O)CCOc2ccc(C)cc2)c1C 6.12%, CN(C(=O)c1cc2c(=O)n3ccccc3nc2s1)C1CCCCC1 2.4%, CC(C)(C)c1ccc(C(=O)NCc2ccco2)cc1 -1.24%, Cc1ccsc1C1C(C#N)=C(N)OC2=C1C(=O)CC(C)(C)C2 (stereo unspecified) -0.947%, CCc1cccc(NC(=O)COC(=O)C2CCN(c3ccc(C(F)(F)F)cn3)CC2)c1 -2.11%, N#CC1=C(N)OC2=C(C(=O)CCC2)C1C1CC=CCC1 (stereo unspecified) -2.87%, Cc1cc(C)c2c3c(sc2n1)C(c1ccccc1)C(C#N)=C(N)O3 (stereo unspecified) 14.9%, Cc1nc(Nc2ccc(S(=O)(=O)N3CCCC3)cc2)c2nnn(Cc3ccccc3)c2n1 5.61%

inhibition, active:
CC(=O)c1ccc(-c2ccc(Cn3c(C)nc4cc(N)c(C)nc43)cc2)cc1 27.1%, CCN(CCO)C(=S)Nc1cc(C(=O)OC)ccc1C(=O)OC 16.3%, CCOC(=O)c1oc2c(CN3CCN(CCO)CC3)c(O)c(CC)cc2c(=O)c1-c1nc2ccccc2s1 16.5%, CCOC(=O)C1=C(O)/C(=C/c2ccc(OCC(=O)Nc3ccc(C)cc3)cc2)N=C1C 70.2%, Cn1c(-c2ccc(C(=O)c3ccccc3)s2)nc2ccccc21 21.5%, COC(=O)c1ccc(C(=O)OC)c(NC(=S)N2CCCCC2)c1 55.3%, COc1ccc2c(c1)CCNC2Cc1ccc(OC)c(O)c1 (stereo unspecified) 96.2%, COc1ccccc1/C=C/C1=NC(=C\N(C)C)/C(=O)O1 37%, CCN1C(=O)/C(=C2/Sc3ccccc3N2CCCS(=O)(=O)O)SC1=S 43.1% and 55.8%, Nc1cccc2c1C(=O)N(Cc1nnc(-c3ccccc3Br)o1)C2=O 35.1%, CCCC(C)c1nnc(NC(=O)C2CC(=O)N(c3ccc(OCC)cc3)C2)s1 (stereo unspecified) 18.4%, COc1ccc(C2C3=C(CCCC3=O)N(CC(=O)O)C3=C2C(=O)CCC3)cc1 61.1%
